Inconclusive results are not listed. Unmarked numbers belong to inactive results. Activity calls are given as the source filed them. Calls follow the shape of the dose curve; as a rule, active = well fitted inhibition curve with a large enough effect; inconclusive = small, poorly fitted or top-dose-only effect; inactive = flat fitted curve, though single readings scatter.
% is scaled to controls: 0 for no effect and ±100 for the full control effect; potency is read from the fitted curve at half-maximal effect.

The test concerns CRL-7250. Briefly: Cytotoxic Profiling of Annotated Libraries Using Quantitative High-Throughput Screening (AID 1296008). Also: nearly all actives have a fitted effect of over 60% in size. As to conditions: Five cell lines viability, CellTiter-Glo ATP luminescence, 48-72 h; max response: active compounds read low. The essentials: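 Cytotoxicity was measured as CellTiter-Glo ATP luminescence, read after 10 min at room temperature. Compound treatment of the cells lasted 48 or 72 hr at 37 degrees Celsius in a qHTS format.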
On the technique in general: Cellular ATP, detected with luciferase, serves as a proxy for viable cell number.
For `CC(=O)Oc1ccc(C)cc1`, the max response is -8.74%. Same read-out and setting: then `CC(C)(C)NC[C@H](O)COc1nsnc1N1CCOCC1`, with -0.569%; and `Cc1ncc(CO)c(C=O)c1O`, with -16.1%. Take `CN(C)CCN1C(=O)c2ccccc2N(C)c2ccccc21`: the max response is -7.77%. As for `CC[C@]12CCCN3CCc4c(n(c5ccccc45)C(=O)C1)[C@@H]32`, the max response is 2.69%. Turning to `COc1cc(C)nc(-n2nc(C)cc2OC)n1`, the max response was -9.05%. `O=C1C(O)=C(O)C(=O)C(O)=C1O`: the max response was -21.8%. On the same count and under the same terms, then `CCCCCCCCCCCCSCCOCCO`, with 2.82%; and `COc1ccc(C(=O)c2ccccc2)c(O)c1`, with -4.19%.

Turning to `OC[C@H]1O[C@@H]2O[C@H]3[C@H](O)[C@@H](O)[C@@H](O[C@H]4[C@H](O)[C@@H](O)[C@@H](O[C@H]5[C@H](O)[C@@H](O)[C@@H](O[C@H]6[C@H](O)[C@@H](O)[C@@H](O[C@H]7[C@H](O)[C@@H](O)[C@@H](O[C@H]8[C@H](O)[C@@H](O)[C@@H](O[C@H]1[C@H](O)[C@H]2O)O[C@@H]8CO)O[C@@H]7CO)O[C@@H]6CO)O[C@@H]5CO)O[C@@H]4CO)O[C@@H]3CO`, the result was inactive. Regarding `C#C[C@]1(OC(C)=O)CC[C@H]2[C@@H]3CCC4=C/C(=N/O)CC[C@@H]4[C@H]3CC[C@@]21CC`, the max response is -7.16%.

As for `CCOC(=O)c1c(N)sc2c1CCN(Cc1ccccc1)C2`, the Potency is 18.8 µM (active). Take `CCCCCCCC/C=C\CCCCCCCCN`: the molecule was called inactive. For the molecule `N#CCC(=O)NN`, the call was inactive. For `C#C[C@]1(O)CC[C@H]2[C@@H]3CCC4=CC(=O)CC[C@@H]4[C@H]3CC[C@@]21CC`, the max response was -4.9%. For the molecule `CN1CCC(OC(c2ccccc2)c2ccccc2)CC1`, the call was inactive. As for `CCN[C@@H]1C[C@H](N)[C@@H](OC2OC(CN)=CCC2N)[C@H](O)[C@H]1O[C@H]1OC[C@](C)(O)[C@H](NC)[C@H]1O` (stereo partly specified), the max response was 0.244%.

As for `O=C(c1ccc(F)cc1)C1CCN(CCn2c(=S)[nH]c3ccccc3c2=O)CC1`, the max response was -5.62%. Regarding `CC(=O)N[C@@H](CCC(=O)O)C(=O)O`, the max response is 2.81%. On to `CCCc1ncc(C[n+]2ccccc2C)c(N)n1`, for which the call was inactive.

Turning to `COc1cc(O)c(C(=O)c2ccccc2)cc1S(=O)(=O)O`, the max response is 1.74%.

As for `CCN(CC)CCOC(=O)C1(c2ccccc2)CCCC1`, the max response is -4.97%. As for `CCC(Cc1c(I)cc(I)c(N)c1I)C(=O)O` (stereo unspecified), the call was inactive. As to `OC[C@H]1O[C@@H](Oc2ccc(O)cc2)[C@H](O)[C@@H](O)[C@@H]1O`, the max response is -17%. In the case of `Cc1cccc(C)c1NC(=O)CN1CCCCCC1`, the result was inactive. Consider `Nc1ccc(S(=O)(=O)NCc2ccccc2)cc1`, for which the max response was -13.3%. As to `CN1CCc2cccc3c2[C@H]1Cc1ccc(O)c(O)c1-3`, the max response is -21.4%. Consider `CCN(CC)CCOc1ccc2c(c1)C(=O)c1cc(OCCN(CC)CC)ccc1-2`, for which the Potency is 23.7 µM (active).

As for `CCc1oc2ccccc2c1C(=O)c1cc(I)c(O)c(I)c1`, the max response is -2.92%. As to `CCCCCN=C(N)N/N=C/c1c[nH]c2ccc(OC)cc12`, the Potency was 18.8 µM (active).

As for `O=C(O)CCNC(=O)c1ccccc1`, the max response is 4.33%.

With `CCCCC(CC)COC(=O)/C=C/c1ccc(OC)cc1` (stereo unspecified), the max response is -9.77%. For `COc1cc(NS(=O)(=O)c2ccc(N)cc2)ncn1`, the molecule was called inactive.

In the case of `C[C@]12CCC(=O)C=C1C=C[C@@H]1[C@@H]2CC[C@@]2(C)[C@H]1CC[C@@]21CCC(=O)O1`, the Potency is 7.5 µM (active).

For the molecule `Cc1ccc2c(Br)cc(Br)c(O)c2n1`, the Potency was 21.1 µM (active). On to `C=C[C@@]1(C)CC(=O)[C@]2(O)[C@@]3(C)[C@@H](O)CCC(C)(C)[C@@H]3[C@H](O)[C@H](OC(C)=O)[C@@]2(C)O1`, for which the max response is 2.74%.

The values above are taken from PubChem BioAssay (NCATS).
